Data taken from the supplement of paper PMC8975748.
Counter-ions that a name gives are not always drawn.

test system: Saccharomyces cerevisiae BY4741 SeMeCo community; assay: z-score of subpopulation abundance vs DMSO median, subpopulation auxotrophic for HL; higher = larger share of this subpopulation than in DMSO controls; conditions: 10 µM; 24 h; SM minimal medium; subpopulation (auxotrophy): HL
Description: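 Fluorescent four-plasmid SeMeCo (self-establishing metabolically cooperating S. cerevisiae BY4741 community; plasmids pH-mRuby2, pL-mWasabi, pU-eCFP, pM-TagRFP657) was grown 24 h in minimal SM medium with each Selleck FDA-approved drug at 10 µM in 384-well plates. Cells were fixed and imaged by high-content confocal microscopy. For each auxotrophic subpopulation (and the prototroph), a z-score gives the deviation from the DMSO vehicle-control population median.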

Going from `CN(C)CCc1c[nH]c2ccc(C[C@H]3COC(=O)N3)cc12` [Zolmitriptan] to `COc1ccc(C(=O)NCc2ccc(OCCN(C)C)cc2)cc1OC` [Itopride hydrochloride], the “z-score of subpopulation abundance” value falls from 0.28 to -0.33.

Compared with `C=C[C@]1(C)C[C@@H](OC(=O)CSC(C)(C)CNC(=O)[C@H](N)C(C)C)[C@]2(C)[C@H](C)CC[C@]3(CCC(=O)[C@H]32)[C@@H](C)[C@@H]1O` [Valnemulin HCl], `CC(=O)O[C@]1(C(C)=O)CC[C@H]2[C@@H]3C[C@H](C)C4=CC(=O)CC[C@]4(C)[C@H]3CC[C@@]21C` [Medroxyprogesterone acetate] is lower in “z-score of subpopulation abundance” value: 0.85 for the first, -0.1 for the second.

Compared with `CC(C)Cc1ccc(C(C)C(=O)O)cc1` (stereo not given) [Ibuprofen Lysine], `CCOc1ccc(NC(C)=O)cc1` [Phenacetin] is higher in “z-score of subpopulation abundance” value: -0.13 for the first, -0.01 for the second.

Going from `Oc1ccc(Cl)c2cccnc12` [Cloxiquine] to `Oc1ccc(C2CNCCc3c2cc(O)c(O)c3Cl)cc1` (stereo not given) [Fenoldopam mesylate], the “z-score of subpopulation abundance” value falls from 17.4 to 0.16.

Compared with `CCc1c(C)[nH]c2c1C(=O)C(CN1CCOCC1)CC2` (stereo not given) [Molindone hydrochloride], `C[C@H]1COc2c(N3CCN(C)CC3)c(F)cc3c(=O)c(C(=O)O)cn1c23` [Levofloxacin hydrate] is higher in “z-score of subpopulation abundance” value: 0.22 for the first, 0.74 for the second.

First: Nc1nc(N)nc(-c2cc(Cl)ccc2Cl)n1 [Irsogladine]
Second: Clc1ccc(COC(Cn2ccnc2)c2ccc(Cl)cc2Cl)c(Cl)c1 (stereo not given) [Miconazole Nitrate]
The “z-score of subpopulation abundance” value of the first is lower: -0.18 for the first, 9.42 for the second.

Compared with `O=C(O)c1cc(O)c2c(c1)[C@H]([C@H]1c3cc(C(=O)O)cc(O)c3C(=O)c3c(O[C@@H]4O[C@H](CO)[C@@H](O)[C@H](O)[C@H]4O)cccc31)c1cccc(O[C@@H]3O[C@H](CO)[C@@H](O)[C@H](O)[C@H]3O)c1C2=O` [Sennoside A], `CN[C@H]1C(=O)N[C@@H]2Cc3ccc(cc3)Oc3cc4cc(c3O[C@@H]3O[C@H](C(=O)O)[C@@H](O)[C@H](O)[C@H]3NC(=O)CCCCCCCCC(C)C)Oc3ccc(cc3Cl)[C@@H](O)[C@@H]3NC(=O)[C@H](NC(=O)[C@@H]4NC(=O)[C@@H](NC2=O)c2cc(cc(O)c2Cl)Oc2cc1ccc2O)c1ccc(O)c(c1)-c1c(O[C@H]2O[C@H](CO)[C@@H](O)[C@H](O)[C@@H]2O)cc(O)cc1[C@@H](C(=O)NCCCN(C)C)NC3=O` [Dalbavancin] is higher in “z-score of subpopulation abundance” value: 0.29 for the first, 1.2 for the second.

First: CC/C(=C(/CC)c1ccc(O)cc1)c1ccc(O)cc1 [Diethylstilbestrol]
Second: CCC(C)(Oc1ccc(C2(c3ccc(OC(C)(CC)C(=O)O)cc3)CCCCC2)cc1)C(=O)O (stereo not given) [Clinofibrate]
The “z-score of subpopulation abundance” value of the first is higher: -0.25 for the first, -0.48 for the second.

Compared with `CCN(CC)C(=O)C1(c2ccccc2)CC1CN` (stereo not given) [Milnacipran HCl], `CC1=C(C(=O)O)N2C(=O)[C@@H](NC(=O)[C@H](N)c3ccccc3)[C@H]2SC1` [Cephalexin] is higher in “z-score of subpopulation abundance” value: -0.61 for the first, 0.67 for the second.

Compared with `Cc1ccsc1/C=C/C1=NCCCN1C` [Morantel tartrate], `Cc1ccc(Sc2ccccc2N2CCNCC2)c(C)c1` [Vortioxetine] is higher in “z-score of subpopulation abundance” value: -0.87 for the first, 0.77 for the second.

Going from `Cc1ccc(Nc2c(F)cccc2Cl)c(CC(=O)O)c1` [Lumiracoxib] to `CCOc1ccc2ccccc2c1C(=O)N[C@@H]1C(=O)N2[C@@H]1SC(C)(C)[C@@H]2C(=O)O` [Nafcillin Sodium], the “z-score of subpopulation abundance” value falls from -0.22 to -0.51.

First: Cn1c(=O)c2c(ncn2CC(O)CO)n(C)c1=O (stereo not given) [Dyphylline]
Second: CO[C@@]1(NC(=O)C(C(=O)O)c2ccc(O)cc2)C(=O)N2C(C(=O)O)=C(CSc3nnnn3C)CO[C@@H]21 (stereo not given in full) [Latamoxef sodium]
The “z-score of subpopulation abundance” value of the first is lower: -0.71 for the first, -0.07 for the second.

Going from `CC(C[N+](C)(C)C)OC(N)=O` (stereo not given) [Bethanechol chloride] to `CCCNCC(O)COc1ccccc1C(=O)CCc1ccccc1` (stereo not given) [Propafenone HCl], the “z-score of subpopulation abundance” value falls from -0.24 to -0.37.

Going from `CO[C@H]1C[C@@H]2CC[C@@H](C)[C@@](O)(O2)C(=O)C(=O)N2CCCC[C@H]2C(=O)O[C@H]([C@H](C)C[C@@H]2CC[C@@H](OC(=O)C(C)(CO)CO)[C@H](OC)C2)CC(=O)[C@H](C)/C=C(\C)[C@@H](O)[C@@H](OC)C(=O)[C@H](C)C[C@H](C)/C=C/C=C/C=C/1C` to `CCCCCOc1ccc(-c2ccc(-c3ccc(C(=O)N[C@H]4C[C@@H](O)[C@@H](O)NC(=O)[C@@H]5[C@@H](O)[C@@H](C)CN5C(=O)[C@H]([C@@H](C)O)NC(=O)[C@H]([C@H](O)[C@@H](O)c5ccc(O)cc5)NC(=O)[C@@H]5C[C@@H](O)CN5C(=O)[C@H]([C@@H](C)O)NC4=O)cc3)cc2)cc1`, the “z-score of subpopulation abundance” value rises from 15.9 to 31.2.

Compared with `CN(C)CCC=C1c2ccccc2C=Cc2ccccc21` [Cyclobenzaprine HCl], `CN(C)CCC=C1c2ccccc2CCc2ccccc21` [Amitriptyline HCl] is lower in “z-score of subpopulation abundance” value: -0.13 for the first, -0.48 for the second.

Going from `O=C1CN(/N=C/c2ccc(-c3ccc([N+](=O)[O-])cc3)o2)C(=O)N1` [Dantrolene sodium] to `NC(=O)N1c2ccccc2C=Cc2ccccc21` [Carbamazepine], the “z-score of subpopulation abundance” value falls from 1.35 to -0.72.

Going from `CC(N)C12CC3CC(CC(C3)C1)C2` (stereo not given) [Rimantadine] to `NCC[C@H](O)C(=O)N[C@@H]1C[C@H](N)[C@@H](O[C@H]2O[C@H](CN)[C@@H](O)[C@H](O)[C@H]2O)[C@H](O)[C@H]1O[C@H]1O[C@H](CO)[C@@H](O)[C@H](N)[C@H]1O` [Amikacin hydrate], the “z-score of subpopulation abundance” value rises from -0.19 to 0.87.

First: CN[C@@H]1[C@H](O[C@H]2[C@H](O[C@H]3[C@H](O)[C@@H](O)[C@H](N=C(N)N)[C@@H](O)[C@@H]3N=C(N)N)O[C@@H](C)[C@]2(O)C=O)O[C@@H](CO)[C@H](O)[C@H]1O [Streptomycin sulfate]
Second: COc1cc([C@@H]2c3cc4c(cc3[C@@H](O[C@@H]3O[C@@H]5CO[C@@H](c6cccs6)O[C@H]5[C@H](O)[C@H]3O)[C@H]3COC(=O)[C@H]23)OCO4)cc(OC)c1O [Teniposide]
The “z-score of subpopulation abundance” value of the first is lower: -0.36 for the first, 1.18 for the second.

Compared with `COc1cccc(-c2c(C)n(Cc3c(F)cccc3C(F)(F)F)c(=O)n(C[C@H](NCCCC(=O)O)c3ccccc3)c2=O)c1F` [Elagolix Sodium], `CN(C)[C@@H](CCOc1cccc2ccccc12)c1ccccc1` [Dapoxetine HCl] is higher in “z-score of subpopulation abundance” value: 0.13 for the first, 0.57 for the second.

Going from `NC(=NCCCCCCN=C(N)N=C(N)Nc1ccc(Cl)cc1)N=C(N)Nc1ccc(Cl)cc1` [Chlorhexidine?2HCl] to `CCCCCCCCCC(=O)N[C@@H](Cc1c[nH]c2ccccc12)C(=O)N[C@H](CC(N)=O)C(=O)N[C@@H](CC(=O)O)C(=O)N[C@@H]1C(=O)NCC(=O)N[C@@H](CCCN)C(=O)N[C@@H](CC(=O)O)C(=O)N[C@H](C)C(=O)N[C@@H](CC(=O)O)C(=O)NCC(=O)N[C@H](CO)C(=O)N[C@@H]([C@H](C)CC(=O)O)C(=O)N[C@@H](CC(=O)c2ccccc2N)C(=O)O[C@@H]1C` [Daptomycin], the “z-score of subpopulation abundance” value rises from 2.14 to 2.68.
